From PubChem BioAssay (NCATS)
“And” between values parts separate entries of the source, which are not always exact repeats. Equal values may be shown once. Inconclusive results are not listed. The source made the active and inactive calls. Unless noted, calls come from the whole dose curve; as a rule, active = well fitted curve in the direction sought with a large enough effect; inconclusive = small, poorly fitted or top-dose-only effect, or another doubt; inactive = no such curve, though single readings can be large; an effect the other way counts as inactive or inconclusive.

Assays:
[1] = S16 Schwann cell PMP22 intronic element firefly luciferase assay (AID 624032); note: nearly all actives have a fitted effect of over 30% in size; note: potency is the fitted concentration of half-maximal effect
In short: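 Rat S16 Schwann cells stably carrying a PMP22 intronic element-driven Fluc reporter were seeded overnight, then exposed to compounds for 24 h at 37 °C. Luminescence was normalized to PTC124 (positive control) and DMSO (0% activity).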

[2] = S16 Schwann cell PMP22 intronic element beta-lactamase assay (AID 624044; calls by dose curve; note: nearly all actives have a fitted effect of over 15% in size; note: potency is the fitted concentration of half-maximal effect)
In short: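 Rat S16 Schwann cells with beta-Lac driven by a PMP22 intronic element, compound-treated 24 h at 37 °C. LiveBLAzer FRET B/G read: 460 nm normalized to potassium clavulanate vs DMSO; 535 nm FRET as viability; concentration-effect curves classified.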

[3] = qHTS assay for small molecule agonists of the antioxidant response element (ARE) signaling pathway (AID 651741; active = well fitted activation curve with a large enough effect in the signal ratio; the % refers to the signal ratio; note: potency is the fitted concentration of half-maximal effect; for activation: % of control where 0% means no effect)
In short: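 ARE-bla HepG2 cells (beta-lactamase reporter under ARE control) were plated at 2,000 cells/well, preincubated 5 h at 37 C/5% CO2, then treated with DMSO-dissolved compounds for 16 h at 37 C; LiveBLAzer B/G FRET substrate added, fluorescence read after 2 h at room temperature.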

[4] = qHTS assay for small molecule activators of the nuclear factor-kappa B (NF-kB) signaling pathway (AID 651749; active = well fitted activation curve with a large enough effect in the signal ratio; the % refers to the signal ratio; note: % of control where 0% means no effect); settings: NF-kB-bla ME-180 cells, beta-lactamase FRET ratio, 16 h; stronger effect = higher value
In short: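 ME-180 cells stably carrying a beta-lactamase reporter under an NF-kB response element were exposed to compound or DMSO vehicle for 16 hr at 37C, 5% CO2. Pathway activation was read by FRET, since reporter expression disrupts FRET.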

[5] = target: Tumor necrosis factor (Homo sapiens) (UniProt P01375); assay: qHTS assay to identify small molecules that stimulate Tumor Necrosis Factor-alpha (TNF-alpha) secretion (AID 651757; active = well fitted curve in the direction sought with a large enough effect in the signal ratio; the % refers to the signal ratio; note: 0% is about no effect)
Tumor necrosis factor (Homo sapiens), sequence (P01375 whole entry, looked up): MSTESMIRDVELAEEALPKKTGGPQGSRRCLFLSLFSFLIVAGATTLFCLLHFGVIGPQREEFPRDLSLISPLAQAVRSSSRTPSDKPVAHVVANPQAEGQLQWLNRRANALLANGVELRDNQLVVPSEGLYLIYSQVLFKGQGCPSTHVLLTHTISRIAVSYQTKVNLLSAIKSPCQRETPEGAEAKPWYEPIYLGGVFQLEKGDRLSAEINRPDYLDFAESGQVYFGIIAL
In short: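 Secreted TNF-alpha from compound-treated THP-1 cells (17 hrs, 37 C) was quantified with a homogeneous time-resolved fluorescence antibody assay.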

[6] = qHTS assay for small molecule activators of the p53 signaling pathway (AID 651743; active = well fitted activation curve with a large enough effect in the signal ratio, not every such curve was filed as active; the % refers to the signal ratio; note: % of control where 0% means no effect); settings: HCT-116 p53RE-bla, beta-lactamase FRET ratio, 16 h; activation: stronger effect = higher value
In short: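 p53RE-bla HCT-116 cells with a stably integrated beta-lactamase reporter under p53 response elements were plated, rested 5 hours at 37 C/5% CO2, then exposed to compounds in DMSO for 16 hours at 37 C. LiveBLAzer B/G FRET substrate was read after 2 hours at room temperature.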

[7] = qHTS assay for environmental chemicals that activate the Aryl hydrocarbon Receptor (AhR) signaling pathway (AID 651777); settings: 1A2-DRE human hepatoma cells, luciferase, 24 h; activation: stronger effect = higher value; note: % of control where 0% means no effect; nearly all actives have a fitted effect of over 15% in size
In short: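 Reporter gene assay: hepatoma cells with DRE/CYP1A2-luciferase, 24 hr compound incubation at 37 C, 5% CO2, luminescence after One-Glo (30 min, RT).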

[8] = qHTS assay for small molecule disruptors of the mitochondrial membrane potential - 1 hr assay (AID 651754; calls by dose curve; note: % is set by controls: 0 for no effect and ±100 for the full control effect; nearly all actives have a fitted effect of over 35% in size)
In short: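 Steps: seed HepG2 cells and let attach overnight; pin-transfer compound or vehicle; incubate 1 hr at 37C; add Mito-MPS dye for 30 min; read two-channel fluorescence for monomer and aggregate forms.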

[9] = qHTS assay for small molecule disruptors of the mitochondrial membrane potential - 5 hr assay (AID 651755; calls by dose curve; note: % is set by controls: 0 for no effect and ±100 for the full control effect; nearly all actives have a fitted effect of over 40% in size)
In short: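 HepG2 cells, attached overnight at 37C, were exposed to compound or DMSO for 5 hr at 37C, 5% CO2. Mito-MPS dye was then added for 30 min, and fluorescence read at 490/535 nm (monomers) and 540/590 nm (aggregates).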

[10] = Cytotoxicity counterscreen for NFkB agonists and antagonists (AID 624476);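 note: cells exposed to compound for 48 hours; % is set by controls: 0 for no effect and ±100 for the full control effect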
[11] = qHTS Assay for Identification of Small Molecule Antagonists for NFkB Signaling Pathway. (AID 624479; calls by dose curve;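 note: pathway stimulated with TNF alpha; % is set by controls: 0 for no effect and ±100 for the full control effect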)
[12] = Cell Proliferation Assay against the HBL1 Cell Line (AID 651646); settings: HBL1 DLBCL cells; at 46.1 µM (top of the series) unless noted;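 note: cells exposed to compound for 48 h before reading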
In short: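 500 log-phase HBL1 cells per well in phenol red-free RPMI with 5% FBS were treated with compounds for 48 h at 37 °C, 5% CO2. Viability was read by CellTiter-Glo luminescence, normalized to DMSO (100%) and 9.2 uM bortezomib final (0%).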

[13] = Cell Proliferation Assay against the TMD8 Cell Line (Caspase readout at 16 hrs) (AID 651712)
In short: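 TMD8 cells (500/well) in phenol-red-free RPMI with glutamine, 5% FBS, were exposed to compounds for 16 h at 37 °C. Caspase 3/7 activation was read by Caspase-Glo luminescence; percent activity normalised to DMSO (0%) and 9.2 uM bortezomib final (100%).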

[14] = Cell Proliferation Assay against the TMD8 Cell Line (Caspase readout at 8 hrs) (AID 651713)
In short: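 Percent activity derived from Caspase-Glo signal, DMSO set to 0% and bortezomib (9.2 uM final) to 100%. TMD8 cells were exposed to compound for 8 h in RPMI with 5% FBS.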

[15] = target: Glutaminase kidney isoform, mitochondrial (Homo sapiens) (UniProt O94925); assay: qHTS for Inhibitors of Glutaminase (GLS): LOPAC Validation (AID 624146); note: nearly all actives have a fitted effect of over 60% in size; note: potency is the fitted concentration of half-maximal effect
Glutaminase kidney isoform, mitochondrial (Homo sapiens), sequence (O94925 whole entry, looked up, canonical isoform): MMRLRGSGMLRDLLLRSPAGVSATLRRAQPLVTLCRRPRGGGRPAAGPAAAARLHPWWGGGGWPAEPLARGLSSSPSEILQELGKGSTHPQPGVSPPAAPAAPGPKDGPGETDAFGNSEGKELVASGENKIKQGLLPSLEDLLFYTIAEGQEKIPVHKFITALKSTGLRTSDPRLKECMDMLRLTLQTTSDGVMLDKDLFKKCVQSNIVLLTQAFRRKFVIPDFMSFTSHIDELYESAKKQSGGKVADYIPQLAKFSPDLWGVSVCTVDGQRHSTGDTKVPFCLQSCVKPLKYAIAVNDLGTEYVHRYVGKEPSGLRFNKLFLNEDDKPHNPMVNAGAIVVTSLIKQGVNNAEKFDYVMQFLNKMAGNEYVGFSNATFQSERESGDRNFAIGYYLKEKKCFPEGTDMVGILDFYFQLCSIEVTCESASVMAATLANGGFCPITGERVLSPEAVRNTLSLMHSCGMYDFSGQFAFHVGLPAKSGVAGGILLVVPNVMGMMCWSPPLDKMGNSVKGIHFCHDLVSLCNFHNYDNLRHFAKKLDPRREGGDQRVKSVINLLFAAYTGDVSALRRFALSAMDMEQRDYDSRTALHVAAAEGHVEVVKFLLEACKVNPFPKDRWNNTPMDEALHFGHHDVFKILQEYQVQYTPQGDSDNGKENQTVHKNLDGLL
In short: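 Read-out is an Amplex red fluorescence increase coupled through glutamate oxidase and HRP, measured before and after 30 min room-temperature incubation. hKGA is in 45 mM KH2PO4 (pH 8.2) with 0.02% Tween-20; glutamine added as 1mM solution.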

[16] = qHTS of Trypanosoma Brucei Inhibitors: LOPAC Validation (AID 624147); note: potency is the fitted concentration of half-maximal effect
In short: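 Readout: single end-point luminescence (Kinase-Glo Plus, 10 min). Reaction conditions were TbPYK/substrate plus 130 uM ADP, 45 min at RT, pH 7.2 TEA buffer. No-enzyme wells served as controls, and data were normalized before concentration-response fitting.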

[17] = target: Glucagon-like peptide 1 receptor (Homo sapiens) (UniProt P43220); assay: qHTS of GLP-1 Receptor Agonists: LOPAC Validation (AID 624148);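 note: 0% is about no effect; higher luminescence signal means agonism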
Glucagon-like peptide 1 receptor (Homo sapiens), sequence (P43220 whole entry, looked up): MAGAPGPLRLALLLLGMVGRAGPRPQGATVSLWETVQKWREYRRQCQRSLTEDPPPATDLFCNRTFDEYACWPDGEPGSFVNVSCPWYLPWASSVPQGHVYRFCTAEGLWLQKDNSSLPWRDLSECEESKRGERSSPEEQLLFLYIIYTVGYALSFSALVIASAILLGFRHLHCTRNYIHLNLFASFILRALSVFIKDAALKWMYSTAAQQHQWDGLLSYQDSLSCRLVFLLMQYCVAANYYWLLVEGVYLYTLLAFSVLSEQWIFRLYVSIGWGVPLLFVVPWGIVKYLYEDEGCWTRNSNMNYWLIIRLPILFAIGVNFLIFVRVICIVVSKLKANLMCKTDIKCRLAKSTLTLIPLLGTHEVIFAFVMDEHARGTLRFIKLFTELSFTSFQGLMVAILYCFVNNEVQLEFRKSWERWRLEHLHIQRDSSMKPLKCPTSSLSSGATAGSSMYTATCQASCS
In short: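 HEK293 cells stably co-expressing a cAMP-responsive luciferase reporter and a hypersensitive GLP-1R were plated 12 h at 37 °C and exposed to compounds for 4-6 hr at 37 °C, 5% CO2. Luminescence was read 12 min after adding detection reagent.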

[18] = qHTS of Nrf2 Activators: LOPAC Validation (AID 624149); note: 0% is about no effect
In short: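 ARE reporter activation measured in AREc32 firefly luciferase cells after 24 hr compound exposure; Steady-Glo luminescence.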

[19] = qHTS assay to identify small molecules that stimulate interleukin-8 (IL-8) secretion (AID 651758; active = well fitted activation curve with a large enough effect in the signal ratio; the % refers to the signal ratio; note: 0% is about no effect)
In short: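 THP-1, 2000 cells/well; cpd 16 h, 37 C; add cryptate + XL665 anti-IL-8 Abs; RT 1-3 h; TR-FRET read.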

[20] = HTS Assay for Allosteric Antagonists of the Human D2 Dopamine Receptor: Hit Validation in HTRF (AID 624455);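 note: stable D1 dopamine receptor cell line scored for blocking the D1 response; % is set by controls: 0 for no effect and ±100 for the full control effect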
In short: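 Signal from an HTRF read-out in D1-expressing stable cells gave hit activity as inhibition of the D1 response.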

Oc1ccc(OCc2ccccc2)cc1
inactive: Potency [1]
active: Potency [2] 6.73 µM

c1ccc2[nH]c(-c3cscn3)nc2c1
inactive: Potency [1] | Potency [2] | Potency [3] | activation [4] -1.73% and -1.48% | Potency [5]

CCCc1cc(=O)[nH]c(=S)[nH]1
inactive: Potency [1] | Potency [3] | activation [6] 0.119% and 0.547% | Potency [5] | activation [7] 0.594% and 1.79%

NS(=O)(=O)c1cc(C(=O)O)c(NCc2ccco2)cc1Cl
inactive: Potency [1] | Potency [2] | Potency [3] | activation [4] -1.24% and -2.58% | Potency [8] | Potency [9] | Potency [5]

Nc1ccc(S(N)(=O)=O)cc1
inactive: Potency [1] | Potency [2] | Potency [3] | activation [6] -2.72% | Potency [8] | Potency [9] | Potency [5] | activation [7] -0.82%

CCN(CCO)CCCC(C)Nc1ccnc2cc(Cl)ccc12 (stereo unspecified)
121%: viability, percent of control [12]
inactive: Potency [1] | Potency [2] | Potency [10] | Potency [11] | Potency [13] | Potency [14]

COc1ccc2cc([C@H](C)C(=O)O)ccc2c1
inactive: Potency [1] | Potency [15] | Potency [16] | outcome [17] | outcome [18]

COc1cc(OC)c(C(=O)CCCN2CCCC2)c(OC)c1
inactive: Potency [1] | Potency [3] | activation [6] -0.273% | activation [4] -0.152% | activation [7] -1.93%

Cc1ccc(C)c(OCCCC(C)(C)C(=O)O)c1
inactive: Potency [1] | Potency [2] | Potency [3] | activation [4] -1.25% and -0.0385% | Potency [8] | Potency [9] | Potency [5] | activation [7] -0.112% and 1.21%

CS(=O)(=O)OCCCCOS(C)(=O)=O
inactive: Potency [1] | Potency [2] | activation [6] 1.64% and 0.944% and -3.49% | Potency [8] | Potency [9] | Potency [5] | outcome [19] | activation [7] 2.49% and 0.0953% and 0.509%

CCCCc1ccc2nc(NC(=O)OC)[nH]c2c1
active: Potency [2] 0.239 µM
inactive: Potency [1]

CNC[C@@H](O)[C@@H](O)[C@H](O)[C@H](O)CO
inactive: Potency [1] | Potency [2]

O=C(NCC1CCCCN1)c1cc(OCC(F)(F)F)ccc1OCC(F)(F)F (stereo unspecified)
inactive: Potency [1] | Potency [2]

NNc1nncc2ccccc12
inactive: Potency [1] | Potency [16] | outcome [17] | outcome [18] | outcome [20]

CCOc1cc(CC(=O)N[C@@H](CC(C)C)c2ccccc2N2CCCCC2)ccc1C(=O)O
inactive: Potency [1] | Potency [2]

Cc1ccc(NC(=O)c2ccc(CN3CCN(C)CC3)cc2)cc1Nc1nccc(-c2cccnc2)n1
inactive: Potency [1] | Potency [10]
38%: viability, percent of control [12]

CC1(C)NC(=O)N(c2ccc([N+](=O)[O-])c(C(F)(F)F)c2)C1=O
active: Potency [3] 54.5 µM
inactive: Potency [2] | Potency [15] | Potency [16] | outcome [17] | outcome [18] | outcome [20] | activation [6] 15.1% | activation [7] 1.77%

O=C1c2ccccc2-c2n[nH]c3cccc1c23
inactive: Potency [1] | Potency [2] | Potency [15] | Potency [16] | outcome [17] | outcome [18] | outcome [20]

CCN(CC)C(=S)SSC(=S)N(CC)CC
active: Potency [1] 4.55 µM | Potency [15] 7.94 µM | Potency [16] 9.53 µM
inactive: outcome [17] | Potency [3] | activation [6] 4.22% | activation [4] 0.724%

COc1c2occc2cc2ccc(=O)oc12
inactive: Potency [1] | Potency [2] | Potency [3] | activation [6] -0.24% and -0.96% | Potency [8] | Potency [9] | Potency [5]
